Measured values as given in the supplement of paper PMC10849652.
About 7,900 targets were measured; listed, in parts, are those with a hit and a random draw of the rest. About 0.6% of all pairs of compound and target were hits. Unmarked numbers belong to inactive results.

Experiments:
Assay in all cases: log2 fold change, soluble protein after heating vs DMSO (PISA); higher = thermal stabilisation; K562 cells, 10 uM, 30 min; active = over 0.2 and 3.5 SD of the protein, either way, in both replicates (recomputed)
erlotinib = compound: C#Cc1cccc(Nc2ncnc3cc(OCCOC)c(OCCOC)cc23)c1 [erlotinib]
Outline: (§1)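 Soluble protein was defined as the supernatant after 21,000xg for 90 min. It came from K562 cells at 2×10^6 cells/mL given 10 μM compound for 30 min, heated in aliquots for 3 min across 48°C-58°C, pooled, and extracted in PBS with 0.5% NP-40 at 4°C, and was quantified by TMTpro 16plex LC-MS/MS with equalised channel sums. Thermal stability against control samples, from duplicates, is reported as log2 fold change.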

[1] = compound: C/C(=N\NC(=O)C1=CC(=CC=C1)S(=O)(=O)N2CCOCC2)/C3=C(C=CC(=C3)Cl)O
Outline: as §1

[2] = compound: C1=CC(=C(C=C1Cl)C2=NC3=NC=CN=C3C(=N2)NC4=CC=NC=C4)F
Outline: as §1

[3] = compound: C1=CC(=CC=C1C2=NC3=C(N2)C=C(C=C3)C(=O)N)OC4=CC=C(C=C4)Cl
Outline: as §1

[4] = compound: C1=CC2=C(C=CC(=C2)/C=C\3/C(=O)NC(=NCC4=CC=CS4)S3)N=C1
Outline: as §1

[5] = compound: C1=CC2=NC=CN=C2C=C1/C=C/3\C(=O)NC(=O)S3
Outline: as §1

[6] = compound: C1=CC=C(C=C1)C2=NC(=C(N2)C3=CC=NC=C3)C4=CC(=C(C=C4)Cl)O
Outline: as §1

[7] = compound: C1=CC=C2C(=C1)C3=NNC4=CC=CC(=C43)C2=O
Outline: as §1

[8] = compound: C1CCN(C1)C(=O)NC2=CC=CC(=C2)NC3=NC=C(C(=N3)NCCC4=CN=CN4)Br
Outline: as §1

[9] = compound: C1CN(CCC1(CC2=CC=C(C=C2)Cl)N)C3=NC=NC4=C3C=CN4
Outline: as §1

IRAK-1-4 Inhibitor I = compound: C1COCCN1CCN2C3=CC=CC=C3N=C2NC(=O)C4=CC(=CC=C4)[N+](=O)[O-] [IRAK-1-4 Inhibitor I]
Outline: as §1

ibrutinib = compound: C=CC(=O)N1CCC[C@@H](n2nc(-c3ccc(Oc4ccccc4)cc3)c3c(N)ncnc32)C1 [ibrutinib]
Outline: as §1

[10] = compound: CC(=O)c1cnc2ccc(-c3cc(Cl)c(O)c(Cl)c3)nc2c1N[C@H]1CC[C@H](CN(C)C)CC1
Outline: as §1

ralimetinib = compound: CC(C)(C)Cn1c(N)nc2ccc(-c3[nH]c(C(C)(C)C)nc3-c3ccc(F)cc3)nc21 [ralimetinib]
Outline: as §1

[11] = compound: CC(C)(O)CC(=O)NCCn1ccc2ncnc(Nc3ccc(Oc4cccc(C(F)(F)F)c4)c(Cl)c3)c21
Outline: as §1

[12] = compound: CC(C)C1=C2N=C(C=C(N2N=C1)NCC3=CC=CC=C3)NCCCCCCN
Outline: as §1

[13] = compound: CC(C)C[C@@H](C=O)NC(=O)[C@H](CC(C)C)NC(=O)[C@H](CC(C)C)NC(=O)OCc1ccccc1
Outline: as §1

pinometostat = compound: CC(C)N(C[C@H]1O[C@@H](n2cnc3c(N)ncnc32)[C@H](O)[C@@H]1O)[C@H]1C[C@@H](CCc2nc3cc(C(C)(C)C)ccc3[nH]2)C1 [pinometostat]
Outline: as §1

[14] = compound: CC1=C(C(CC(=O)N1)C2=CC=C(C=C2)C(F)(F)F)C(=O)NC3=C(C=C4C(=C3)C=NN4)F
Outline: as §1

[15] = compound: CC1=C(C2=C(C=C1)C(=O)C3=CC=CC=C3N2CCCN)C
Outline: as §1

Chain of UniProt Q9BVV7 (Q9BVV7 whole entry, looked up): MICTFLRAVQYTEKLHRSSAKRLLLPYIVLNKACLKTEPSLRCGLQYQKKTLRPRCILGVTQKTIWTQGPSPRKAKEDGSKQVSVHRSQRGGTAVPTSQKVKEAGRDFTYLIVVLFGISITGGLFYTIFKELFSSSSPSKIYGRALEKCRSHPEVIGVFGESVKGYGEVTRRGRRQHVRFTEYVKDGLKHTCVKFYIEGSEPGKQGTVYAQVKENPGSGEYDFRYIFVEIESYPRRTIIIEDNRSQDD
Chain of UniProt P63165 (P63165 whole entry, looked up): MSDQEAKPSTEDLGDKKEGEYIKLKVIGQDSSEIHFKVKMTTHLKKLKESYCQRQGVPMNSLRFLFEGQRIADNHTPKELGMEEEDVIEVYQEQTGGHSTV
Chain of UniProt P62072 (P62072 whole entry, looked up): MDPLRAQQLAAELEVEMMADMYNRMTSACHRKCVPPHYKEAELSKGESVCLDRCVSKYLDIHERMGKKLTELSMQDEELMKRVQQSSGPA
Chain of UniProt O60749 (O60749 whole entry, looked up): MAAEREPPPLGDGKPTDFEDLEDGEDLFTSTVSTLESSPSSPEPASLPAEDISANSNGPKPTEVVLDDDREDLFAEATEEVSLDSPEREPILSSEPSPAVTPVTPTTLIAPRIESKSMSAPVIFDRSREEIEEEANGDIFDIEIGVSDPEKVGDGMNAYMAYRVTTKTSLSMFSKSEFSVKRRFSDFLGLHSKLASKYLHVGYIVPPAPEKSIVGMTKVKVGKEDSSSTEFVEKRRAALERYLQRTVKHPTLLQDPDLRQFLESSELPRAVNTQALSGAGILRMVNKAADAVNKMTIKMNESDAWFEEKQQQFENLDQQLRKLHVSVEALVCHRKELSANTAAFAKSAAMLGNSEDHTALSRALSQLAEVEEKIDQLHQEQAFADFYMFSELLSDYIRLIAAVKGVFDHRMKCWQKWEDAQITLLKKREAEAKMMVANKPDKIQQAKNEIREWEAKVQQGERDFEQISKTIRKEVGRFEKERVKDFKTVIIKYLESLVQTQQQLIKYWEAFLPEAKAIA
Chain of UniProt Q13596 (Q13596 whole entry, looked up): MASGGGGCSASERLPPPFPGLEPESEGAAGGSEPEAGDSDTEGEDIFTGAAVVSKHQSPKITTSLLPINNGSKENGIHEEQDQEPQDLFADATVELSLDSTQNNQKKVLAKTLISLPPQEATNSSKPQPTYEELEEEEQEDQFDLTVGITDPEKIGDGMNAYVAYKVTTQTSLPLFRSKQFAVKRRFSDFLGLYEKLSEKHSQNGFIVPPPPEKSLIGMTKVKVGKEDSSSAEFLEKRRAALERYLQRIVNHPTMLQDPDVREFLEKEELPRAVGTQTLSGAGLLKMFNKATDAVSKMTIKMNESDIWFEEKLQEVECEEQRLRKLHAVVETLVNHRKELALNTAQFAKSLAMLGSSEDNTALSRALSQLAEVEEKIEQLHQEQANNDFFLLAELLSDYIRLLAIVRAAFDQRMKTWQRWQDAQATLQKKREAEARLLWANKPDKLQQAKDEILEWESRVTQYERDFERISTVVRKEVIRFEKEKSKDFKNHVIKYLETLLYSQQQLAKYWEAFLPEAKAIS
Chain of UniProt Q9Y2H1 (Q9Y2H1 whole entry, looked up): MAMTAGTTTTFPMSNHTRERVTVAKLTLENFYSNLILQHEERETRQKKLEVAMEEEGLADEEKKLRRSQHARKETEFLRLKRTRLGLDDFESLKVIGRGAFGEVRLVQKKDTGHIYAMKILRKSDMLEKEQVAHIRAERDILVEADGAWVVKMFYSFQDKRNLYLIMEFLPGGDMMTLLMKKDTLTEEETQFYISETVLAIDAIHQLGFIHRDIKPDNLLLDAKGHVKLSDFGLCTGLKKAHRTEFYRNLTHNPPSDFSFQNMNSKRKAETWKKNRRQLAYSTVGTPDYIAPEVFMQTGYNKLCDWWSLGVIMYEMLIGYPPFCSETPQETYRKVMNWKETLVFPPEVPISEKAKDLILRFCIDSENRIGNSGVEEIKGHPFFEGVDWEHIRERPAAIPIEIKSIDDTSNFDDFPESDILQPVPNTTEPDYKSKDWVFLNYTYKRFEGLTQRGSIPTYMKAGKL
Chain of UniProt P15907 (P15907 whole entry, looked up): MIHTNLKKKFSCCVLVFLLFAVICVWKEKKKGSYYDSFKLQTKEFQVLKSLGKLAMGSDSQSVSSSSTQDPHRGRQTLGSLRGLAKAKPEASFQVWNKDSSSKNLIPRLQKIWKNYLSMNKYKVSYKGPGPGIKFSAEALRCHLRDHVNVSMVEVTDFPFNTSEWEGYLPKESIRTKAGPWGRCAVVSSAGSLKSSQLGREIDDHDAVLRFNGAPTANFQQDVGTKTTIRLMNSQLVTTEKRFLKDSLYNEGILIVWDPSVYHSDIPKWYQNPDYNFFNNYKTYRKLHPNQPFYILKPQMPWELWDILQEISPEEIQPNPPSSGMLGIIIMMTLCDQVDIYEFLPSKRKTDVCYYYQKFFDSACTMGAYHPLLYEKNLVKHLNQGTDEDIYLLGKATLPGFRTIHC
Chain of UniProt Q13501 (Q13501 whole entry, looked up): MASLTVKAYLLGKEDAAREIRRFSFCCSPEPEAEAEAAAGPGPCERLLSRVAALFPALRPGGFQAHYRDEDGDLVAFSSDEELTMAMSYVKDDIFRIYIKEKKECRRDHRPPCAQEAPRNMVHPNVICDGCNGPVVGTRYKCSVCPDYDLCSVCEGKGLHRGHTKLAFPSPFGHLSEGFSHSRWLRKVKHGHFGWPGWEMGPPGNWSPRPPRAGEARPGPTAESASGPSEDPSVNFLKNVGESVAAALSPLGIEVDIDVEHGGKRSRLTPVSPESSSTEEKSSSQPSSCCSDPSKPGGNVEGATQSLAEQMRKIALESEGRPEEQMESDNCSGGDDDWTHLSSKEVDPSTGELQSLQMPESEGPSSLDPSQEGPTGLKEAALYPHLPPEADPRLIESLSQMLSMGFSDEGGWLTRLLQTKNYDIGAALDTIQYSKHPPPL
Chain of UniProt O43615 (O43615 whole entry, looked up): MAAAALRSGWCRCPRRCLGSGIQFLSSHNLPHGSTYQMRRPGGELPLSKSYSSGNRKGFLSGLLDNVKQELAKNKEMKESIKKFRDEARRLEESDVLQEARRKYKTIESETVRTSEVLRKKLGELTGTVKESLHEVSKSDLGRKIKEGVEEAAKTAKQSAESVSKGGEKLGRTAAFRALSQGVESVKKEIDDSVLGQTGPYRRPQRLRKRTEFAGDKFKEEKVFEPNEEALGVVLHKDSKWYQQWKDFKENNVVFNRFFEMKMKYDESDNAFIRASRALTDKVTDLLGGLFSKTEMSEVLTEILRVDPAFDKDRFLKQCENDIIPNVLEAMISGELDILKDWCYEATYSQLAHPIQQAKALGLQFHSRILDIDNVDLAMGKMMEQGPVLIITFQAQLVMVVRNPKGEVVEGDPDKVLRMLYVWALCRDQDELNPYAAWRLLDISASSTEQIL
Chain of UniProt Q08AE8 (Q08AE8 whole entry, looked up): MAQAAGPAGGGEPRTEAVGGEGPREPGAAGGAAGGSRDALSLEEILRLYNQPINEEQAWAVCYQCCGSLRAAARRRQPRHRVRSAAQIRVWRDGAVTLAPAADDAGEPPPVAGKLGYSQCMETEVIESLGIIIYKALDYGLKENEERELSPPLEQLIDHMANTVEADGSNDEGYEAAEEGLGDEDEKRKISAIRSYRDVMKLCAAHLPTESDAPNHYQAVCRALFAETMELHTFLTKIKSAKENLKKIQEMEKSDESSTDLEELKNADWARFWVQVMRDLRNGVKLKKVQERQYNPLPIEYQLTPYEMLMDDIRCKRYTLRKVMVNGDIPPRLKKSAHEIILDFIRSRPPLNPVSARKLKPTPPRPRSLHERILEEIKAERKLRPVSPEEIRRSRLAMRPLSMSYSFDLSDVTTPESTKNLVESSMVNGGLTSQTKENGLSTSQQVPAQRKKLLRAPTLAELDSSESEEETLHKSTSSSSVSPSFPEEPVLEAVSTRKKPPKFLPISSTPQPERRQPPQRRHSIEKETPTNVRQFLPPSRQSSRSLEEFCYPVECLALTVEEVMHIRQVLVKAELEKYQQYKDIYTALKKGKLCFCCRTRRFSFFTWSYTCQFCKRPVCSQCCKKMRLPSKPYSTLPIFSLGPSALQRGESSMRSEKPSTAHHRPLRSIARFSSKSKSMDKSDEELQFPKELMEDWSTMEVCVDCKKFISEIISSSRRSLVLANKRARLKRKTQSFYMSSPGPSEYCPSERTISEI
Chain of UniProt Q8NEF9 (Q8NEF9 whole entry, looked up): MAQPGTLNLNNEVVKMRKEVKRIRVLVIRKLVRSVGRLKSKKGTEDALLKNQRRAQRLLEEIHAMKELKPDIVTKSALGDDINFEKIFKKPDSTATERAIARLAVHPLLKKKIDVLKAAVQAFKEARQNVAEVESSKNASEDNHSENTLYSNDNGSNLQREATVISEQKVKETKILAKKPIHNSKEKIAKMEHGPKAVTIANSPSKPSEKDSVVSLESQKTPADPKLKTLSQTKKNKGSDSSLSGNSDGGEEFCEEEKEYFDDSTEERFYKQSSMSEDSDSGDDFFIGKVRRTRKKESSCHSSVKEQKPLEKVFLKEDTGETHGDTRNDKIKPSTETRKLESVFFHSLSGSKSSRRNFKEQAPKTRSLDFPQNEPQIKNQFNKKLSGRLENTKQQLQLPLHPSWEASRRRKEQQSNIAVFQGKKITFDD
Chain of UniProt Q13043 (Q13043 whole entry, looked up): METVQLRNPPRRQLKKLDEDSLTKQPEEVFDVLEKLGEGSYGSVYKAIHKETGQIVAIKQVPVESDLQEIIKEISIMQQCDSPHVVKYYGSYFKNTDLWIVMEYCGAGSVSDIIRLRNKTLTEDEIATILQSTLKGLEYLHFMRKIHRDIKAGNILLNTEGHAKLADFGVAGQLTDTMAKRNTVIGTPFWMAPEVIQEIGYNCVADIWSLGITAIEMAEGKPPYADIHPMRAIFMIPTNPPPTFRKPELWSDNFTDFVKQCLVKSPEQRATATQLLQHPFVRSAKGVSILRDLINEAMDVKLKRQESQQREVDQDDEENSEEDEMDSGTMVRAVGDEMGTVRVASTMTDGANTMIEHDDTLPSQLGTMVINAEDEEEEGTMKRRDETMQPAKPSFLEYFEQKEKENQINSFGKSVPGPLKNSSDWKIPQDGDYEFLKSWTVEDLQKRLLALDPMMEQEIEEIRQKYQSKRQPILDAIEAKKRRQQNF

Target	log2 fold change (erlotinib)	log2 fold change [1]	log2 fold change [2]	log2 fold change [3]	log2 fold change [4]	log2 fold change [5]	log2 fold change [6]	log2 fold change [7]	log2 fold change [8]	log2 fold change [9]	log2 fold change (IRAK-1-4 Inhibitor I)	log2 fold change (ibrutinib)	log2 fold change [10]	log2 fold change (ralimetinib)	log2 fold change [11]	log2 fold change [12]	log2 fold change [13]	log2 fold change (pinometostat)	log2 fold change [14]	log2 fold change [15]
STK38L (UniProt Q9Y2H1)	-0.005	0.018	0.05	0.031	-0.015	0.046	-0.368	0.102	0.008	-0.041	-0.084	-0.048	-0.181	-0.577	-0.035	-0.148	0.385	0.051	0.013	-0.023
ST6GAL1 (UniProt P15907)	0.053	0.006	0.017	0.022	-0.033	-0.009	0.064	0.048	-0.064	0.041	-0.01	0.002	0.021	0.041	0.058	-0.051	-0.009	0.024	0.02	0.011
TIMM44 (UniProt O43615)	-0.012	0.026	0.054	-0.007	0.024	0.041	0.042	0.012	0.028	-0.029	0.066	-0.061	-0.065	-0.039	-0.171	-0.399 (active)	0.006	-0.004	0.028	0.022
TIMM21 (UniProt Q9BVV7)	0.026	0.068	0.004	-0.008	0.035	-0.001	-0.001	0.081	-0.002	0.021	-0.009	-0.02	-0.026	-0.01	0.011	-0.169	0.099	-0.02	-0.013	0.063
SUGP1 (UniProt Q8IWZ8)	0.039	0.093	-0.027	-0.029	-0.01	0.005	0	-0.012	-0.03	-0.001	0.008	-0.024	-0.08	-0.023	-0.003	-0.127	0.061	-0.017	0.011	-0.003
SUMO1 (UniProt P63165)	-0.126	0.167	0.006	-0.06	0.182	0.043	0.045	-0.06	0.211	0.033	-0.079	-0.007	-0.077	0.053	0.139	-0.065	0.01	0.022	0.042	-0.125
SRFBP1 (UniProt Q8NEF9)	-0.256	-0.082	-0.114	0.039	-0.03	0.104	-0.08	0.082	0.069	-0.065	-0.081	-0.037	-0.099	-0.022	0.091	0.137	0.25	0.018	0.21	0.023
SRSF3 (UniProt P84103)	-0.074	-0.03	-0.35	0.053	-0.074	-0.009	-0.003	0.006	0.097	-0.107	-0.207	0.11	-0.035	0.112	0.19	0.083	0.152	0.064	0.125	-0.134
SNX1 (UniProt Q13596)	0.048	0.034	0.009	0.055	0.005	-0.035	-0.024	-0.118	0.017	-0.03	0.022	0.022	-0.227	0.033	-0.288	-0.246	0.034	0.014	0.015	0.036
STK4 (UniProt Q13043)	-0.017	0	-0.02	0.003	0.04	-0.02	-0.009	-0.208 (active)	-0.025	0.025	-0.012	-0.078	-0.233 (active)	0.002	-0.018	-0.019	0.015	0.008	0.023	0.019
SQSTM1 (UniProt Q13501)	-0.058	-0.008	0.101	0.037	-0.017	0.108	-0.004	0.02	-0.135	-0.045	-0.006	0.012	-0.298 (active)	-0.026	0.058	-0.118	0.039	0.048	0.077	-0.079
SRRM2 (UniProt Q9UQ35)	0.067	0.095	-0.136	0.07	-0.123	0.014	-0.044	-0.073	-0.061	-0.128	-0.074	-0.015	-0.326	0.063	0.01	-0.258	0.002	0.005	-0.005	-0.181
TIMM10 (UniProt P62072)	-0.109	-0.021	0.137	-0.011	0.044	0.051	0.072	0.029	-0.014	-0.016	-0.06	0.024	-0.041	-0.145	-0.026	0.047	-0.09	-0.078	0.031	0.174
SPIRE1 (UniProt Q08AE8)	0.16	-0.264	-0.466 (active)	-0.119	0.11	-0.034	0.048	-0.063	0.01	0.145	-0.065	0.032	0	0.008	0.073	0.181	0.09	-0.006	-0.036	0.029
STK39 (UniProt Q9UEW8)	0.064	0.07	0.038	-0.096	0.035	0.06	0.034	0.019	0.014	-0.025	0.048	-0.006	-0.3 (active)	0.022	-0.09	-0.124	-0.018	-0.02	0.013	0.007
SNX2 (UniProt O60749)	0.043	0.075	0.002	0.041	0.067	-0.059	-0.057	-0.049	0.006	-0.013	0.058	0.043	-0.135	-0.014	-0.154	-0.189	0.079	0.016	0.019	0.03
